# Test results from the supplement of paper PMC12494721.
# Structures can show the parent of a compound that is named as a salt.
# System: Ruminococcus gnavus DSM 108212
# Assay: fold change of 2-Phenylethylamine concentration vs plate DMSO controls (fold change (ratio)); higher = more amine produced, active = hit call of the paper (significant change in both replicates, either direction)
# Conditions: incubation time: 27 h, anaerobic, 37 °C;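 for the amine columns active = adjusted P below 0.05 in both replicates with a change the same way and a mean fold change under 0.8 or over 1.25; inactive = the rest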
# In short: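 Using LC–triple-quadrupole MS with dynamic MRM, amines were quantified against external calibration curves and corrected for drift within each batch. Samples were whole anaerobic mGAM cultures of four gut strains, grown 27 h at 37 °C from OD 0.1 before 1:1 dilution, extracted with cold acetonitrile/methanol containing 0.1% formic acid and centrifuged. Compounds were present at 20 µM final (sweeteners at 50 µM final). The numbers are fold changes versus plate DMSO controls, each the mean of 2 biological replicates.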
row,Compound,fold change of 2-Phenylethylamine concentration
1,COc1ccc(CC(C)NCC(O)c2ccc(O)c(NC=O)c2)cc1 (configuration not stated) [Formoterol fumarate] (20 µM),1.11 (inactive)
2,CCN(CC)CCc1nc(-c2ccccc2)no1 [Oxolamine citrate salt] (20 µM),1.03 (inactive)
3,O=C(O)c1cc(-c2ccc(F)cc2F)ccc1O [Diflunisal] (20 µM),1.1 (inactive)
4,NC(=O)NC1NC(=O)NC1=O (configuration not stated) [Allantoin] (20 µM),1.05 (inactive)
5,CN1CCCN=C1/C=C/c1cccs1 [Pyrantel tartrate] (20 µM),1.01 (inactive)
6,CCN1CCN(c2cc3c(cc2F)c(=O)c(C(=O)O)cn3C2CC2)CC1 [Enrofloxacin] (20 µM),1.05 (inactive)
7,CCCNC(C)C(=O)Nc1c(C)csc1C(=O)OC (configuration not stated) [Articaine hydrochloride] (20 µM),1.09 (inactive)
8,CCN(CC)CC(=O)Nc1c(C)cccc1C [Lidocaine hydrochloride] (20 µM),1.05 (inactive)
9,CCn1cc(C(=O)O)c(=O)c2cc(F)c(N3CCNC(C)C3)c(F)c21 (configuration not stated) [Lomefloxacin hydrochloride] (20 µM),1.03 (inactive)
10,C[C@]12CCC(=O)C=C1CC[C@@H]1[C@@H]2C(=O)C[C@@]2(C)[C@H]1CC[C@]2(O)C(=O)CO [Cortisone] (20 µM),1.03 (inactive)
11,CCN(CC)CCNC(=O)c1cc(Cl)c(N)cc1OC [Metoclopramide monohydrochloride] (20 µM),1 (inactive)
12,C[C@@H](CN1CC(=O)NC(=O)C1)N1CC(=O)NC(=O)C1 [Dexrazoxane hydrochloride] (20 µM),1.02 (inactive)
